This passage reports CPE inhibition results from PubChem BioAssay AID651640 (Broad Institute, 2012).

Screen size: about 350,000 compounds; about 6,000 (1.7%) were called active. Inconclusive results (about 5%) are left out. Only a selection was taken, and actives are over-represented in it overall. A number with no mark means an inactive call. No stated cut-off is given here; in the data, active means CPE inhibition above about 20% (passing the limit was not always enough); inconclusive means no clear call, values can overlap the other calls; tested in BHK-21 cells.

This test can be described thus: inhibitors of DENV2 cytopathic effect, primary screen, cell-based, plate reader, single concentration (AID 651640).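 Further: 0% = median of neutral control wells and 100% = median of positive control wells.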 To be noted: DENV2-infected cells, cytopathic effect rescue, at 9.99 µM, stronger effect = higher value.
With `C[C@@H]1CCCCO[C@@H](CN(C)S(=O)(=O)c2cn(C)cn2)[C@H](C)CN([C@H](C)CO)C(=O)c2cc(NC(=O)NC3CCCCC3)ccc2O1`, the CPE inhibition was 5.41%.
Turning to `C[C@@H](NC(=O)C[C@H]1CC[C@H]2[C@@H](COC[C@@H](O)CN2C(=O)Nc2ccccc2)O1)c1ccccc1`, the CPE inhibition is -9.46%.
For `C[C@@H]1CN([C@H](C)CO)C(=O)Cc2cc(NC(=O)C3CCCCC3)ccc2O[C@@H]1CN(C)Cc1ccc(C(F)(F)F)cc1`, the CPE inhibition is 31.3% (active).
For the molecule `O=S(=O)(N[C@@H]1CC[C@@H](CCn2cc(-c3ccccn3)nn2)O[C@@H]1CO)c1cccc(Cl)c1`, the CPE inhibition is 14.3%.
In the case of `CC(C)NC(=O)N1[C@@H]2CN(C(=O)Nc3ccc(F)cc3)c3ccccc3[C@@H]2[C@@H]1CO`, the CPE inhibition is 8.2%.
`COc1ccc(S(=O)(=O)N[C@@H]2CC[C@H](CC(=O)N3CCc4ccccc4C3)O[C@H]2CO)cc1`: the CPE inhibition is 2.67%.
With `Cc1nn(Cc2ccccc2)c(C)c1C(=O)NCCN1C(=O)S/C(=C\c2ccc(F)cc2)C1=O`, the CPE inhibition is -3.31%.
Then `COc1ccc(S(=O)(=O)N(C)C[C@H]2OCCCC[C@@H](C)Oc3ccc(NC(=O)NC(C)C)cc3C(=O)N([C@H](C)CO)C[C@H]2C)cc1`, with -2.15%; and `CO[C@@H]1CN(C)C(=O)c2cc(NC(=O)C3CCOCC3)ccc2OC[C@H](C)N(Cc2cccnc2)C[C@@H]1C`, with -1.61%.
As for `CN1CCN(C(=O)c2cc3c(c(-c4cccc(-c5ccc(C(=O)N(C)C)cc5)c4)n2)[C@@H](CCO)N([S@](=O)C(C)(C)C)C3)CC1`, the CPE inhibition is 1.85%.
For the molecule `O=C(C1CCN(S(=O)(=O)c2ccc(Br)s2)CC1)N1CCN(c2ccccc2)CC1`, the CPE inhibition was -4.17%.
Consider `C[C@H]1CN([C@@H](C)CO)C(=O)Cc2cc(NC(=O)CCCCCC(=O)Nc3ccccc3N)ccc2O[C@@H]1CN(C)Cc1ccncc1`, for which the CPE inhibition is -3.1%.
For the molecule `C[C@H](CO)N1C[C@H](C)[C@@H](CN(C)C(=O)C2CC2)Oc2ncc(-c3cccc(C#N)c3)cc2C1=O`, the CPE inhibition was -9.11%.
On to `C[C@H](CO)N1C[C@H](C)[C@@H](CN(C)Cc2cncnc2)Oc2cc(-c3ccccc3)ccc2S1(=O)=O`, for which the CPE inhibition is -3.98%.
Consider `COC(=O)C1=C(C)N(Cc2cccc(C(F)(F)F)c2)C(=NCc2ccccc2)NC1c1ccccc1C(F)(F)F` (stereo not given), for which the CPE inhibition is -6.35%.
Then `CC(=O)N(C)C[C@H]1Oc2ncc(C#CC3(O)CCCC3)cc2C(=O)N([C@@H](C)CO)C[C@@H]1C`, with -10.8%.
In the case of `CCN1C(=O)[C@H]2[C@@H](c3ccccc3)N[C@]3(CCCN(Cc4ccc(C)cc4)C3=O)[C@H]2C1=O`, the CPE inhibition was -9.89%.
As for `Cc1cccn2c(CN(C)C3CCCc4ccccc43)c(C(=O)N3CCOCC3)nc12` (stereo not given), the CPE inhibition was -1.26%.
On to `CCC(=O)N1CC2(CN(C(=O)Nc3ccccc3F)C2)c2c([nH]c3cc(OC)ccc23)[C@H]1CO`, for which the CPE inhibition is 10.3%.
On to `Cc1noc(C)c1S(=O)(=O)Nc1ccc2c(c1)C(=O)N([C@H](C)CO)C[C@H](C)[C@H](CN(C)S(C)(=O)=O)OCCCC[C@H](C)O2`, for which the CPE inhibition is -2.38%.
Take `C[C@@H]1CN([C@H](C)CO)C(=O)Cc2cc(NC(=O)c3ccncc3)ccc2O[C@H]1CN(C)S(=O)(=O)c1cccs1`: the CPE inhibition is 19.1%.
Regarding `O=C(O)c1ccc(N/N=C/c2cn(-c3ccccc3)nc2-c2cccs2)cc1`, the CPE inhibition was -1.67%.
Consider `COc1ccc(C2CC(c3cccs3)=NN2C(=O)CCC(=O)O)cc1OC` (stereo not given), for which the CPE inhibition is 36.9% (active).
As for `COc1ccc2c3c(n(C)c2c1)[C@H](CO)N(C(=O)C1CCCC1)CC31CCN(C(=O)c2ccncc2)CC1`, the CPE inhibition is 4.15%.
As to `COc1ccc(S(=O)(=O)N2C[C@@H](O)COC[C@H]3O[C@H](CC(=O)N[C@H]4CCN(Cc5ccccc5)C4)CC[C@@H]32)cc1`, the CPE inhibition is 13.5%.
Consider `CO[C@H]1CN(C)C(=O)c2cc(NS(=O)(=O)c3ccc(C)cc3)ccc2OC[C@H](C)NC[C@H]1C`, for which the CPE inhibition was -0.879%.
For `COc1ccccc1C(=O)NCCC(=O)NCC(c1ccco1)N1CCCCC1` (stereo not given), the CPE inhibition is -2.74%.
Under `Cc1ccc(S(=O)(=O)Nc2ccc3c(c2)C(=O)N([C@@H](C)CO)C[C@H](C)[C@@H](CN(C)Cc2ccc4c(c2)OCO4)O3)cc1` stands 21.2% (active); under `O=C(C[C@H]1CC[C@@H](NC(=O)Nc2ccc(F)cc2)[C@H](CO)O1)NCc1cccc(F)c1`, 1.45%.
Regarding `C[C@@H]1CN([C@H](C)CO)C(=O)c2cc(C#CCC3CCCC3)cnc2O[C@H]1CN(C)Cc1ccccn1`, the CPE inhibition is 15.8%.
`COCC(=O)N1CCC2(CC1)CN(C(=O)Nc1ccccc1F)[C@@H](CO)c1c2c2ccc(OC)cc2n1C`: the CPE inhibition was -0.316%.
On to `O=C(Nc1ncccc1O)c1ccc(S(=O)(=O)N2CCCCCC2)cc1`, for which the CPE inhibition is 71.9% (active).
With `COC(=O)[C@]12CCCCC=C1N(Cc1ccc3c(c1)OCO3)C(=O)[C@H](CC(=O)NCc1cccs1)C2`, the CPE inhibition was -4.45%.
Then `C[C@H](CO)N1C[C@H](C)[C@H](CN(C)C)Oc2cc(C#Cc3ccccc3F)ccc2S1(=O)=O`, with -8.31%; and `C[C@@H]1CN([C@@H](C)CO)C(=O)c2cc(/C=C/c3ccccc3)cnc2O[C@H]1CN(C)C(=O)Nc1ccc(C(F)(F)F)cc1`, with 22.8% (active); and `C[C@@H]1CCCCO[C@H](CN(C)S(=O)(=O)c2cn(C)cn2)[C@@H](C)CN([C@@H](C)CO)C(=O)c2cc(NC(=O)c3ccncc3)ccc2O1`, with 1.9%.
On to `C[C@@H]1CN([C@H](C)CO)C(=O)c2cc(NC(=O)Nc3cccc4ccccc34)ccc2O[C@@H](C)CCCCO[C@H]1CN(C)S(=O)(=O)c1cccs1`, for which the CPE inhibition was -15.6%.
`O=C(NCC1CC1)[C@@H]1[C@@H](CO)[C@@H]2Cn3c(ccc(-c4ccccc4)c3=O)[C@H]1N2Cc1nccs1`: the CPE inhibition was -2.52%.
Under `C[C@@H]1CN([C@H](C)CO)C(=O)Cc2cc(NC(=O)Nc3cccc4ccccc34)ccc2O[C@@H]1CN(C)Cc1ccc(C(F)(F)F)cc1` stands 20.3% (active).
`O=C(Nc1nccs1)[C@@H]1[C@@H](CO)[C@@H]2Cn3c(ccc(-c4cccnc4)c3=O)[C@@H]2N1CC1CC1`: the CPE inhibition is -4.43%.
Consider `O=C(c1cnc(Cl)c(Cl)c1)N1CCN(S(=O)(=O)c2ccc(F)cc2)CC1`, for which the CPE inhibition was 1.53%.
Under `C[C@@H]1CCCCO[C@@H](CN(C)C(=O)Nc2ccc(C(F)(F)F)cc2)[C@H](C)CN([C@H](C)CO)C(=O)c2cc(NC(=O)C3CCCCC3)ccc2O1` stands 22.5% (active); under `O=C(N[C@H]1CC[C@H](CCNS(=O)(=O)c2ccc(F)cc2)O[C@H]1CO)C1CCC1`, 0.0715%.
For `O=C(Nc1cccc(Cl)c1)N1C[C@@H]2[C@H](c3ccccc31)[C@H](CO)N2Cc1ccncc1`, the CPE inhibition is -4.1%.
For the molecule `COc1ccc(CN(C)C[C@@H]2Oc3ccc(NC(=O)Nc4ccc(OC)cc4)cc3C(=O)N([C@H](C)CO)C[C@H]2C)cc1`, the CPE inhibition is -3.17%.
